From PubChem BioAssay
Hits are enriched below; roughly 1.2% of the tested compounds scored in any of these assays.
ASM inhibitor – inhibitors of human secretory acid sphingomyelinase; P17405; placental ASM, HMU-PC fluorogenic substrate, 60 min; Potency, µM (series often up to 57.5 µM), most hits filed as inhibitors; actives 0.006% (n = 340,000)
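HMU-PC0 cleavage (9 uM final) by human placental ASM, 60 min at 37 °C following 10 min compound exposure at RT; stopped at pH 10, fluorescence Ex 386/Em 447 nm.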
TSHR antagonist – blocks TSH signaling through the human TSH receptor; TSHR-expressing cells, TSH-stimulated cAMP HTRF, 2 h; hits give low values; activity change, negative = inhibition, % at 11.5 µM; P16473; AID 504810; actives 0.2% (n = 330,000);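 active = activity change below a set negative limit, meaning inhibition stronger than a set level, cut at about -70% in these data; inconclusive = activity change between two set negative limits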
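Inhibition of cAMP made by TSHR-expressing cells under TSH stimulation (4nM final, EC80; 2 h, 37 deg C) is quantified with a one-step lysis HTRF kit, anti-cAMP cryptate versus cAMP-d2.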
PTAP TSG101 blk – blocks PTAP/TSG101 interaction to inhibit HIV-1 budding. Potency, µM (doses to about 115 µM), hits mostly inhibitors. AID 493005. Fluorescence polarization, FITC-PTAP peptide / Tsg101 binding. Q99816. 340,000 tested, under 10 active; active = well fitted inhibition curve with a large enough effect in the main read-out, with a control signal flat, not every such curve was filed as active; inconclusive = small, poorly fitted or top-dose-only effect, or effect the other way, or a change in a side signal; inactive = no such curve, though single readings can be large or run the other way
Target sequence (Q99816 whole entry, looked up): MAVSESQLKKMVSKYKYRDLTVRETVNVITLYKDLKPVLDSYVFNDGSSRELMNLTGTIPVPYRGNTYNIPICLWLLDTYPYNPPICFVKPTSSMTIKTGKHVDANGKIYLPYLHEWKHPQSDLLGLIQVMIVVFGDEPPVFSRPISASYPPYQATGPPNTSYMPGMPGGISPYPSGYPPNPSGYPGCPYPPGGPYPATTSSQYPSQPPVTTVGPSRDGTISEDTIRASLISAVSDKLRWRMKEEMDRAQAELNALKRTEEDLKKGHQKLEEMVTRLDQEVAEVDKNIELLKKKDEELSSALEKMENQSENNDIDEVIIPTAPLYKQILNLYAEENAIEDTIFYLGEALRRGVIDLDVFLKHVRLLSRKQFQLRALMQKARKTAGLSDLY
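Tsg101 binding domain (10 uM final) was mixed with compound and a FITC-labeled PTAP peptide (50 nM final) in HEPES pH 7.5 buffer with NaCl, Tween 20, EDTA and TCEP; fluorescence polarization was read after 20 min at r.t.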
Anesthetic bind – binds horse apoferritin like a general anesthetic; apoferritin/1-aminoanthracene competitive binding, fluorescence; Potency, µM (series often up to 77.5 µM), hits mostly inhibitors; P02791; actives 0.074% (n = 350,000); note: nearly all actives have a fitted effect of over 20% in size
Target sequence (P02791 2-175 limits assumed): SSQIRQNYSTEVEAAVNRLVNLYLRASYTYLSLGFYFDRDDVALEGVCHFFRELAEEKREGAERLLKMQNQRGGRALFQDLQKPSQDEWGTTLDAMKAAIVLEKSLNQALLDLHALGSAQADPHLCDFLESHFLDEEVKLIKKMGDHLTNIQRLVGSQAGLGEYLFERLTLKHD
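In PBS, apoferritin at 10 uM is loaded with 1-AMA from a 50% saturated solution. After 10 min of compound exposure at ambient temperature, reduced 535 nm fluorescence indicates probe displacement.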
BRCA1 expr act – BRCA1 expression activation; AID 624202; Potency, µM (doses to about 46.1 µM), actives largely listed as activators; MCF7-BRCA1-FFLuc reporter, luminescence, 48 h; response scale: scaled: vehicle 0%, 10 µM genistein 100%; actives 1.1% (n = 380,000); note: nearly all actives have a fitted effect of over 80% in size
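Compounds are tested at multiple concentrations on MCF7 BRCA1-luciferase reporter cells seeded at 2000 per well; after 48 h, a single luminescence end-point is taken and curves fitted to the normalized data.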
Numbers stand for hits; . = inactive; ? = inconclusive; / = no result given. Unless noted, calls come from the whole dose curve; as a rule, active = well fitted curve in the direction sought with a large enough effect; inconclusive = small, poorly fitted or top-dose-only effect, or another doubt; inactive = no such curve, though single readings can be large; an effect the other way counts as inactive or inconclusive.

SMILES	ASM inhibitor	TSHR antagonist	PTAP TSG101 blk	Anesthetic bind	BRCA1 expr act
CC(=O)O[C@@H]1[C@@H](O)CN[C@@H]1Cc1ccccc1	/	/	/	.	/
COc1cc2nc(N3CCCCC3)nc(NC3CCN(Cc4ccccc4)CC3)c2cc1OC	/	/	/	/	.
COc1ccc(-c2ccc(SCC(=O)NC3CCCCC3)nn2)cc1	.	.	.	.	?
CCCCCn1cnc2c(sc3nc4c(cc32)CSC(C)(C)C4)c1=O	.	.	.	.	2.24µM
COc1cccc(-c2nc3ccc(C(=O)N4CCCC(O)C4)cc3o2)c1 (stereo not given)	.	.	.	.	3.16µM
Cc1ccsc1C(=O)Nc1ccc(C(=O)O)cc1	.	.	.	.	.
Cc1ccc(Nc2cc(C)nc(-c3ccccc3)n2)cc1	?	.	.	.	3.2µM
CC(C)ON(C(C(=O)NO)C(C)C)S(=O)(=O)c1ccc(-c2ccccc2)cc1 (stereo not given)	/	/	/	.	/
O=c1c(-c2ccc(O)cc2)coc2cc(O[C@@H]3O[C@H](CO)[C@@H](O)[C@H](O)[C@H]3O)cc(O)c12	/	/	/	.	/
O=C(c1cc(COc2ccc(F)cc2Cl)on1)N1CCc2ccccc2C1	.	.	.	?	.
CCOC(=O)NC(=O)/C(C#N)=C\Nc1ccc(Cl)cc1Cl	.	.	.	.	12.6µM
CCC[N+](C)(C)c1ccc(/C=C/c2ccnc3ccccc23)cc1	/	/	/	/	.
CCC(=O)OCCNc1cc(SCCC(=O)OC)c2nonc2c1[N+](=O)[O-]	.	.	.	.	.
O=C(CCN1C(=O)c2cccc3cccc(c23)C1=O)NC1CCS(=O)(=O)C1 (stereo not given)	.	.	.	.	10µM
O=C(NCCc1ccccn1)c1cc2ccccc2o1	.	.	.	.	10µM
COc1cc2nc(CCNCc3ccccc3)nc(NC3CCN(C)CC3)c2cc1OC	/	/	/	/	.
CCOC(=O)C1=C(C)N(C[C@@H]2CC[C@@H](Cc3ccc4cc(OC)ccc4c3)O2)C(=O)NC1c1ccc(OC)cc1 (stereo not given in full)	.	.	.	/	.
CCOc1ccc(-c2nc(CSc3nnc(N)s3)cs2)cc1	.	.	.	.	3.98µM
COc1ccc(-c2c(C)nn(-c3ccccc3)c2N)cc1OC	.	.	.	.	.
Fc1cc(F)c(C2SCCN2C(=S)Nc2cccc(C(F)(F)F)c2)c(F)c1 (stereo not given)	.	-72.1	.	.	.
N[C@H](C(=O)O)[C@H](Cc1ccccc1)C(=O)O	/	.	/	/	/
Cc1ccc(Cc2nc(-c3ccccn3)no2)cc1	.	.	.	?	2.24µM
Cc1cc(C(=O)OC(C)C(=O)Nc2nc(-c3ccccc3)cs2)c(C)o1 (stereo not given)	.	.	.	.	.
CCOC(=O)c1cnc(SCc2cccc(C)c2)nc1N	.	.	.	.	10µM
CN(C)C(=O)COc1ccccc1C(=O)OCC(=O)N(CCC#N)c1ccccc1	/	/	/	/	.
SMILES	ASM inhibitor	TSHR antagonist	PTAP TSG101 blk	Anesthetic bind	BRCA1 expr act
CCn1cc(C(=O)NCC(OC)OC)c(=O)c2cc(S(=O)(=O)N3CCOCC3)ccc21	.	.	.	.	.
Cc1ccc(Nc2cc(-n3nc(C)cc3C)ncn2)c(C)c1	.	.	.	.	.
COc1ccc2oc(=O)c(C(=O)Nc3cccc(C)c3)cc2c1	.	.	.	.	3.2µM
CC(C)CNc1nc(=S)nc(N(C)C)[nH]1	.	.	.	.	.
O=C(NCC(=O)N1CCCCC1)c1sc2ccccc2c1Cl	.	.	.	/	4.5µM
C=CCn1c(SCC)nc2ccccc2c1=O	/	/	/	/	.
Cc1nc([N+](=O)[O-])cn1CC(=O)c1ccc2c(c1)OCCCO2	/	/	/	/	.
COC(=O)C(Cc1ccc(OC(=O)c2ccccc2C)cc1)N1Cc2ccccc2C1=O (stereo not given)	.	.	.	.	?
Cc1ccc(C(=O)OCC(=O)N2CCCCCC2)c(O)c1	.	.	.	/	12.6µM
Cn1c(C(=O)NCc2cccs2)cc2oc3ccccc3c21	.	.	.	.	13µM
c1nc(SSc2ncc3n[nH]nc3n2)nc2n[nH]nc12	/	/	/	/	.
O=[N+]([O-])c1ccccc1/C=C1\C=Cc2ccccc21	/	/	/	/	.
C/C(=N\NC(=O)c1sccc1C)c1cccnc1	.	.	.	.	2.82µM
CS(=O)(=O)N1CCc2cc(C(=O)Nc3cccc(F)c3)ccc21	/	/	/	.	11µM
O=C(NC(=S)Nc1cccc2[nH]ncc12)c1ccccc1	.	.	.	.	10µM
C=CCc1cccc(C=Nc2c[nH]c(=O)[nH]c2=O)c1O	.	.	.	.	.
CSCC[C@H](NC(=O)[C@H](CC(C)C)NC(=O)CNC(=O)[C@H](Cc1ccc(O)cc1)NC(=O)[C@H](Cc1ccccc1)NC(=O)[C@H](CCC(N)=O)NC(=O)[C@H](CCC(N)=O)NC(=O)[C@@H]1CCCN1C(=O)[C@H](CCCCN)NC(=O)[C@@H]1CCCN1C(=O)[C@@H](N)CCCN=C(N)N)C(N)=O	/	/	/	.	/
O=C(c1cc(-c2cccc(Cl)c2)on1)N1CCCCCC1	.	.	.	.	12.6µM
O=C1CCn2nc(-c3ccc(Cl)cc3)cc2N1	.	.	.	.	3.98µM
NCC1OC(O[C@H]2[C@H](O)[C@@H](OC3C(O)C(N)CC(N)C3OC3OC(CO)C(O)C(O)C3N)O[C@@H]2CO)C(N)C(O)C1O (stereo not given in full)	/	.	/	/	/
CCSc1ccc(-c2ccc(C)cc2)nn1	.	.	.	?	2.5µM
CC(/C=C/c1ccc(O)cc1)=N/O	.	.	.	.	12.6µM
Nc1nonc1-c1noc(N2CCCCC2)n1	.	.	.	.	10µM
Cc1ccc2c(c1)c(N=Nc1cccc(C(=O)O)c1)c(O)n2C	.	.	.	.	.
Cc1occc1C(=O)N/N=C/c1ccc(-c2ccccc2)cc1	.	.	.	.	?
C=CCc1c(C)nc2c(-c3ccccc3)cnn2c1N1CCOCC1	.	.	.	.	2.24µM
Nc1nc(-c2ccc(Br)cc2)cs1	.	.	.	.	15.8µM
